From the supplement of paper PMC10849652
About 7,900 targets were measured; listed, in parts, are those with a hit and a random draw of the rest. About 0.6% of all pairs of compound and target were hits. Unmarked numbers belong to inactive results.

These targets were tested with Cc1cccc(CC(=O)N2CCc3c2ccc(-c2cn(C)c4ncnc(N)c24)c3F)n1 (assay: log2 fold change, soluble protein after heating vs DMSO (PISA); higher = thermal stabilisation; K562 cells, 10 uM, 30 min; active = over 0.2 and 3.5 SD of the protein, either way, in both replicates (recomputed)).
How it was run: (§1)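 Quantification of soluble protein used TMTpro 16plex LC-MS/MS, with channel sums equalised. Samples were the supernatant after 21,000xg for 90 min of pooled aliquots from K562 cells (2×10^6 cells/mL) treated with 10 μM compound for 30 min, heated for 3 min over 48°C-58°C, and extracted in PBS with 0.5% NP-40 at 4°C. Values, from duplicates, describe thermal stability against control samples on a log2 fold-change scale.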

UniProt Q9UJA2, sequence (Q9UJA2 whole entry, looked up): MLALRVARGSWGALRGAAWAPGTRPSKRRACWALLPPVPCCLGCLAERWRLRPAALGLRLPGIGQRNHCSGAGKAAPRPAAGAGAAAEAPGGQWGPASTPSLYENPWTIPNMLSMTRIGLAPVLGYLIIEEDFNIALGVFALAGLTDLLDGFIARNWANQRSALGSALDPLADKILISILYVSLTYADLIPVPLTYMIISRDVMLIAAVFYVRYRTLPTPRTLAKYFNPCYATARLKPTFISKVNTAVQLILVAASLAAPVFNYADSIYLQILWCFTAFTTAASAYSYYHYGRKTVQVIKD
UniProt Q00536, sequence (Q00536 whole entry, looked up): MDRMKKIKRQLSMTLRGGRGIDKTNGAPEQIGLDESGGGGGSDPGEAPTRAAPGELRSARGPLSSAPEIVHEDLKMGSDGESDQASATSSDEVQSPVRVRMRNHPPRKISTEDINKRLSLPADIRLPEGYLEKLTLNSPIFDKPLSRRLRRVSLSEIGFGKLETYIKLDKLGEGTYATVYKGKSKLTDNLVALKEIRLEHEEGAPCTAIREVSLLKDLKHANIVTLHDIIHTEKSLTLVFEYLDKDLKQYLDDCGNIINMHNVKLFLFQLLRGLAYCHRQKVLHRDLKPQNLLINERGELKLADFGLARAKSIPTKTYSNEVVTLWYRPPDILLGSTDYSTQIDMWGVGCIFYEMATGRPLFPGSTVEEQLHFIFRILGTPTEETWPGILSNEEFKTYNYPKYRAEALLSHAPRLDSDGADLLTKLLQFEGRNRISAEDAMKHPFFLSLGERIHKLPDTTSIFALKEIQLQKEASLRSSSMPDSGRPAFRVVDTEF
UniProt Q9BWU1, sequence (Q9BWU1 whole entry, looked up): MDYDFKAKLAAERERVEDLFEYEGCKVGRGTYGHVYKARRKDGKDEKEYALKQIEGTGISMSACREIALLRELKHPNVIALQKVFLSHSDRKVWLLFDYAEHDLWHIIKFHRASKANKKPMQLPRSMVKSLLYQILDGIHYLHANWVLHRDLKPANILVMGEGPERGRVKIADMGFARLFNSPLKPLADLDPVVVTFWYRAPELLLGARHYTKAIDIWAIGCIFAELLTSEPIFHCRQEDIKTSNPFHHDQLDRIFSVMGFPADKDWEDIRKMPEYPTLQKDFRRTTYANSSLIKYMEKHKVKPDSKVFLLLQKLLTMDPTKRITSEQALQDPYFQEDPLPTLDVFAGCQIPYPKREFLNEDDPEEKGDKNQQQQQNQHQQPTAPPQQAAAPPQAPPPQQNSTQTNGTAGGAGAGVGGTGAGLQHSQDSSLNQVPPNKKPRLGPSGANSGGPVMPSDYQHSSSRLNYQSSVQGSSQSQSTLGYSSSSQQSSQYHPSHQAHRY
UniProt Q8N668, sequence (Q8N668 whole entry, looked up): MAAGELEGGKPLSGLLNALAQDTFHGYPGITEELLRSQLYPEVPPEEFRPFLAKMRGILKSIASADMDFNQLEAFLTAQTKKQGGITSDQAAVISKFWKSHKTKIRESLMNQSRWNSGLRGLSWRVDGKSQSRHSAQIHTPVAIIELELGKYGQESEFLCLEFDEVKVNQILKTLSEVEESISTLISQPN
UniProt Q13901, sequence (Q13901 whole entry, looked up): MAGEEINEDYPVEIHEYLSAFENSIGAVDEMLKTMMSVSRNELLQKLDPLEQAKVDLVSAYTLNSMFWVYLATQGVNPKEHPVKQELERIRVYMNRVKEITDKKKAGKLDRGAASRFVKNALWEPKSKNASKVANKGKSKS
UniProt Q96MX0, sequence (Q96MX0 whole entry, looked up): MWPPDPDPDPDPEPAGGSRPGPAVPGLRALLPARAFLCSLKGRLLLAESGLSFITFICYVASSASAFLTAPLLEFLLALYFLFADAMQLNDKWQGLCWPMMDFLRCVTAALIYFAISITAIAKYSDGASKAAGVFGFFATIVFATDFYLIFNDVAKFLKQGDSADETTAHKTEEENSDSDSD
UniProt O75503, sequence (O75503 whole entry, looked up): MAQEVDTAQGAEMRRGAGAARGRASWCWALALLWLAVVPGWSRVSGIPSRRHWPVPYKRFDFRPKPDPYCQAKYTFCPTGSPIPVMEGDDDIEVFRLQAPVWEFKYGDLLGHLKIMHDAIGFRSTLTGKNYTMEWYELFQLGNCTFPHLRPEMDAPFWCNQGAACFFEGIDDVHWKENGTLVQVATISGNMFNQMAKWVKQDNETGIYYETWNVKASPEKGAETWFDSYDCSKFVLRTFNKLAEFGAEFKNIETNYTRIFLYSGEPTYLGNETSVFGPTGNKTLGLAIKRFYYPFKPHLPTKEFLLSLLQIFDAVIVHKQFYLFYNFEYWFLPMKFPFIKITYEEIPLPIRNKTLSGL
UniProt Q9NPF2, sequence (Q9NPF2 whole entry, looked up): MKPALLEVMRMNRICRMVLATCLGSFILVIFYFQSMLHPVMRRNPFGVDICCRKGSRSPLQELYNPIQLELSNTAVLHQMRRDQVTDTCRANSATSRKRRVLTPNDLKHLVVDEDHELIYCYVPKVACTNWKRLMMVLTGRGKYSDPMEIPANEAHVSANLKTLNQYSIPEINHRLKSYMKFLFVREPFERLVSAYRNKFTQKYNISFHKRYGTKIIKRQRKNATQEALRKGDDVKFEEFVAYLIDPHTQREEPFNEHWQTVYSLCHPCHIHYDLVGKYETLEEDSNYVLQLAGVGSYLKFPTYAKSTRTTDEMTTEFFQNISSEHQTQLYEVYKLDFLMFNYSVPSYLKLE
UniProt Q9UNS2, sequence (Q9UNS2 whole entry, looked up): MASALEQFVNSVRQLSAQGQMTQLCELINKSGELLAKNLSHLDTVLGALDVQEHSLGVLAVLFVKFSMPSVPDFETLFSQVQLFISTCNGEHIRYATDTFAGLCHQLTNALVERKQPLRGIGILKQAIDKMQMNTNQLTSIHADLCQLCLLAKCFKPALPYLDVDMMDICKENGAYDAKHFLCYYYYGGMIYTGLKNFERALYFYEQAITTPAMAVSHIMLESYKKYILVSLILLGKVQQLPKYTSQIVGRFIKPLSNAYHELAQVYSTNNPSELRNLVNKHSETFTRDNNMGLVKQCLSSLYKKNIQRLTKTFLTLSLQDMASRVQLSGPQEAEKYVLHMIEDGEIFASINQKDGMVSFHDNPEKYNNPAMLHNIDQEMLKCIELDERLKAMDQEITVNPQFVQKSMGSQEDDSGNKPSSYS
UniProt P46527, sequence (P46527 whole entry, looked up): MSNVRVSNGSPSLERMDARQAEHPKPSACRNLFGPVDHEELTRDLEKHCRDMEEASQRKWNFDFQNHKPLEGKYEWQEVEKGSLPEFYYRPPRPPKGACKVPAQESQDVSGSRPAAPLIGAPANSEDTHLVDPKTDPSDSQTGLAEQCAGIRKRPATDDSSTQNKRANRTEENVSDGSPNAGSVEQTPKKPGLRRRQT
UniProt Q8WUD6, sequence (Q8WUD6 whole entry, looked up): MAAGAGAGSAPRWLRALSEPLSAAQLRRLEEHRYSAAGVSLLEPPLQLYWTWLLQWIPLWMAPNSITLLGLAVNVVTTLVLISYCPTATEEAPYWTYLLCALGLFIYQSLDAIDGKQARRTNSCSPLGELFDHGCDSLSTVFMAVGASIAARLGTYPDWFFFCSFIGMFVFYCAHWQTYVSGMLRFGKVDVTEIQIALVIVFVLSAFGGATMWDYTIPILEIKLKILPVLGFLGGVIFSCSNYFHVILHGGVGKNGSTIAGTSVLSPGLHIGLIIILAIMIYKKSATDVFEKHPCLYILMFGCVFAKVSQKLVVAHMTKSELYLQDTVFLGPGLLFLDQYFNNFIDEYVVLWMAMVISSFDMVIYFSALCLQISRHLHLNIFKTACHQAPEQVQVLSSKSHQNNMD
UniProt P51636, sequence (P51636 whole entry, looked up): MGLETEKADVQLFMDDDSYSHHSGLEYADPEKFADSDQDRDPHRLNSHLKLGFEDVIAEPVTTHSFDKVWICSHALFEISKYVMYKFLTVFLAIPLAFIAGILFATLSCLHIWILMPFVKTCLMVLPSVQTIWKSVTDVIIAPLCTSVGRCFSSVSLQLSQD
UniProt P24311, sequence (P24311 whole entry, looked up): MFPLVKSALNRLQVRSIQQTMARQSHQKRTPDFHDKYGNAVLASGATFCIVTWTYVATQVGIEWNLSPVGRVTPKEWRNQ
UniProt Q13111, sequence (Q13111 whole entry, looked up): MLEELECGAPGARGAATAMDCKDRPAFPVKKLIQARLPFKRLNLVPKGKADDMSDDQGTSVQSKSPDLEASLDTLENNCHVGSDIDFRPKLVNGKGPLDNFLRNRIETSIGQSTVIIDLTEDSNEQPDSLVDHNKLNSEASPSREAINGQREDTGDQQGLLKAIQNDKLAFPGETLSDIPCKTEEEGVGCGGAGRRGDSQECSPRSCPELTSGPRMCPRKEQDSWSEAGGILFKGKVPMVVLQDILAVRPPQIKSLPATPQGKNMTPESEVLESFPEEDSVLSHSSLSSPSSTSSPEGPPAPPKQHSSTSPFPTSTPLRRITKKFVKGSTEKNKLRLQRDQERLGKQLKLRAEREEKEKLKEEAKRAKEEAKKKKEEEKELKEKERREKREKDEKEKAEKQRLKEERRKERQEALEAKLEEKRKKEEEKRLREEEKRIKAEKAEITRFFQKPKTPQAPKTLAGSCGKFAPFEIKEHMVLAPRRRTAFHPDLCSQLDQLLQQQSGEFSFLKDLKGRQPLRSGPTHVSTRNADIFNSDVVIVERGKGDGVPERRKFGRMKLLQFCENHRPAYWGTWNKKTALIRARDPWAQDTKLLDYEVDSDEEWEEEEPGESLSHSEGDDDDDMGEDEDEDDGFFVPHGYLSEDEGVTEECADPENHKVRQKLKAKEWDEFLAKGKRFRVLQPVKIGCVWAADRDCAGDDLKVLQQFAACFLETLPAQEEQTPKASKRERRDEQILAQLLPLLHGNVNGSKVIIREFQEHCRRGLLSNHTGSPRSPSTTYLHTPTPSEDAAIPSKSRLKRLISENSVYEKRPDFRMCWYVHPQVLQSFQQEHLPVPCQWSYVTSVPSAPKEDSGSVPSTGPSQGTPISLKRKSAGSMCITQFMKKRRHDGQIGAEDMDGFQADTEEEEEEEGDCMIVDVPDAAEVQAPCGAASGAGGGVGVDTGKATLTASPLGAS
UniProt P15954, sequence (P15954 whole entry, looked up): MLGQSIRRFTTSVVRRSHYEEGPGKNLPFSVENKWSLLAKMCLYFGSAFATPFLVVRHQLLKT

**Q.** Which log2 fold change does the source give for CASP8 isoform 9 (UniProt Q14790) here?
**A.** 0.093

**Q.** For COX7C (UniProt P15954), which log2 fold change is on record?
**A.** -0.077

**Q.** With COMMD1 (UniProt Q8N668) as the target, how does the log2 fold change read?
**A.** -0.085

**Q.** C15orf41 (UniProt Q9Y2V0) was tested. Which log2 fold change did it give?
**A.** -0.101

**Q.** CAB39L (UniProt Q9H9S4) was tested. Which log2 fold change did it give?
**A.** -0.041

**Q.** With CDK19 (UniProt Q9BWU1) as the target, how does the log2 fold change read?
**A.** -0.014

**Q.** For CHAF1A (UniProt Q13111), which log2 fold change is on record?
**A.** -0.04

**Q.** For COPS3 isoform 2 (UniProt Q9UNS2), which log2 fold change is on record?
**A.** -0.295

**Q.** With C19orf54 (UniProt Q5BKX5) as the target, how does the log2 fold change read?
**A.** 0.007

**Q.** How did the log2 fold change turn out when CAV2 (UniProt P51636) was run?
**A.** -0.054

**Q.** How did the log2 fold change turn out when CMTM3 (UniProt Q96MX0) was run?
**A.** -0.078

**Q.** Which log2 fold change does the source give for COX7B (UniProt P24311) here?
**A.** 0.037

**Q.** With CCNC (UniProt P24863) as the target, how does the log2 fold change read?
**A.** 0.055

**Q.** With CDK17 isoform 2 (UniProt Q00537) as the target, how does the log2 fold change read?
**A.** 0.039

**Q.** For CHST11 (UniProt Q9NPF2), which log2 fold change is on record?
**A.** -0.117

**Q.** For CDK16 isoform 2 (UniProt Q00536), which log2 fold change is on record?
**A.** -0.047

**Q.** CRLS1 (UniProt Q9UJA2) was tested. Which log2 fold change did it give?
**A.** 0.012

**Q.** For CHST10 (UniProt O43529), which log2 fold change is on record?
**A.** 0.052

**Q.** Which log2 fold change does the source give for CDCA2 (UniProt Q69YH5) here?
**A.** -0.065

**Q.** For CENPE (UniProt Q02224), which log2 fold change is on record?
**A.** 0.069

**Q.** Which log2 fold change does the source give for CNN3 (UniProt Q15417) here?
**A.** -0.025

**Q.** For CLINT1 isoform 3 (UniProt Q14677), which log2 fold change is on record?
**A.** -0.083

**Q.** How did the log2 fold change turn out when CDKN1B (UniProt P46527) was run?
**A.** -0.05

**Q.** C1D (UniProt Q13901) was tested. Which log2 fold change did it give?
**A.** -0.013

**Q.** Which log2 fold change does the source give for CRTC1 isoform 2 (UniProt Q6UUV9) here?
**A.** -0.093

**Q.** For CLN5 (UniProt O75503), which log2 fold change is on record?
**A.** 0.019

**Q.** CHPT1 (UniProt Q8WUD6) was tested. Which log2 fold change did it give?
**A.** 0.197

These targets were tested with Cc1cn(-c2cc(NC(=O)c3ccc(C)c(Nc4nccc(-c5cccnc5)n4)c3)cc(C(F)(F)F)c2)cn1 [nilotinib] in the same assay as above.
How it was run: as §1

**Q.** How did the log2 fold change turn out when CASP8 isoform 9 (UniProt Q14790) was run?
**A.** -0.183

**Q.** Which log2 fold change does the source give for COX7C (UniProt P15954) here?
**A.** 0.148

**Q.** How did the log2 fold change turn out when CCDC57 (UniProt Q2TAC2) was run?
**A.** -0.044

**Q.** How did the log2 fold change turn out when CRTC2 (UniProt Q53ET0) was run?
**A.** 0.038

**Q.** How did the log2 fold change turn out when COMMD1 (UniProt Q8N668) was run?
**A.** 0.009

**Q.** Which log2 fold change does the source give for C6orf120 (UniProt Q7Z4R8) here?
**A.** -0.045

**Q.** COG2 (UniProt Q14746) was tested. Which log2 fold change did it give?
**A.** -0.169

**Q.** How did the log2 fold change turn out when CDK19 (UniProt Q9BWU1) was run?
**A.** -0.266

**Q.** How did the log2 fold change turn out when CHAF1A (UniProt Q13111) was run?
**A.** 0.053

**Q.** For COPS3 isoform 2 (UniProt Q9UNS2), which log2 fold change is on record?
**A.** -0.041

**Q.** For CAV2 (UniProt P51636), which log2 fold change is on record?
**A.** 0.221

**Q.** With CMTM3 (UniProt Q96MX0) as the target, how does the log2 fold change read?
**A.** -0.056

**Q.** COX7B (UniProt P24311) was tested. Which log2 fold change did it give?
**A.** 0.053

**Q.** How did the log2 fold change turn out when CHST11 (UniProt Q9NPF2) was run?
**A.** 0.049

**Q.** Which log2 fold change does the source give for CDK16 isoform 2 (UniProt Q00536) here?
**A.** 0.013

**Q.** With CDK4 (UniProt P11802) as the target, how does the log2 fold change read?
**A.** -0.121

**Q.** For CRLS1 (UniProt Q9UJA2), which log2 fold change is on record?
**A.** 0.01

**Q.** With CDC42SE1 (UniProt Q9NRR8) as the target, how does the log2 fold change read?
**A.** 0.055

**Q.** For CHST10 (UniProt O43529), which log2 fold change is on record?
**A.** 0.092

**Q.** How did the log2 fold change turn out when CDCA2 (UniProt Q69YH5) was run?
**A.** 0.164

**Q.** With CNN3 (UniProt Q15417) as the target, how does the log2 fold change read?
**A.** -0.066

**Q.** How did the log2 fold change turn out when CLINT1 isoform 3 (UniProt Q14677) was run?
**A.** 0.042

**Q.** CDKN1B (UniProt P46527) was tested. Which log2 fold change did it give?
**A.** 0.013

**Q.** Which log2 fold change does the source give for C1D (UniProt Q13901) here?
**A.** 0.059

**Q.** Which log2 fold change does the source give for C22orf39 (UniProt Q6P5X5) here?
**A.** -0.07

**Q.** How did the log2 fold change turn out when CLN5 (UniProt O75503) was run?
**A.** 0.041

**Q.** How did the log2 fold change turn out when CHPT1 (UniProt Q8WUD6) was run?
**A.** -0.596

The targets below were run with Cc1nc(Nc2n[nH]c3c2CN(C(=O)N[C@H](CN(C)C)c2ccccc2)C3(C)C)c2sccc2n1 in the same assay as above.
How it was run: as §1

**Q.** How did the log2 fold change turn out when CASP8 isoform 9 (UniProt Q14790) was run?
**A.** 0.018

**Q.** How did the log2 fold change turn out when COX7C (UniProt P15954) was run?
**A.** -0.041

**Q.** For CCDC57 (UniProt Q2TAC2), which log2 fold change is on record?
**A.** -0.023

**Q.** CRTC2 (UniProt Q53ET0) was tested. Which log2 fold change did it give?
**A.** 0.01

**Q.** COMMD1 (UniProt Q8N668) was tested. Which log2 fold change did it give?
**A.** -0.179

**Q.** For C6orf120 (UniProt Q7Z4R8), which log2 fold change is on record?
**A.** 0.044

**Q.** With COG2 (UniProt Q14746) as the target, how does the log2 fold change read?
**A.** -0.006

**Q.** For CDK19 (UniProt Q9BWU1), which log2 fold change is on record?
**A.** 0.297

**Q.** CHAF1A (UniProt Q13111) was tested. Which log2 fold change did it give?
**A.** 0.047

**Q.** For COPS3 isoform 2 (UniProt Q9UNS2), which log2 fold change is on record?
**A.** 0.227

**Q.** With CAV2 (UniProt P51636) as the target, how does the log2 fold change read?
**A.** -0.082

**Q.** With CMTM3 (UniProt Q96MX0) as the target, how does the log2 fold change read?
**A.** -0.007

**Q.** Which log2 fold change does the source give for COX7B (UniProt P24311) here?
**A.** 0.037

**Q.** CHST11 (UniProt Q9NPF2) was tested. Which log2 fold change did it give?
**A.** -0.026

**Q.** How did the log2 fold change turn out when CDK16 isoform 2 (UniProt Q00536) was run?
**A.** 0.619 (active)

**Q.** With CDK4 (UniProt P11802) as the target, how does the log2 fold change read?
**A.** -0.042

**Q.** Which log2 fold change does the source give for CRLS1 (UniProt Q9UJA2) here?
**A.** -0.064

**Q.** How did the log2 fold change turn out when CDC42SE1 (UniProt Q9NRR8) was run?
**A.** 0.055

**Q.** For CHST10 (UniProt O43529), which log2 fold change is on record?
**A.** -0.081

**Q.** For CDCA2 (UniProt Q69YH5), which log2 fold change is on record?
**A.** -0.114

**Q.** For CNN3 (UniProt Q15417), which log2 fold change is on record?
**A.** -0.056

**Q.** With CLINT1 isoform 3 (UniProt Q14677) as the target, how does the log2 fold change read?
**A.** 0.037

**Q.** With CDKN1B (UniProt P46527) as the target, how does the log2 fold change read?
**A.** -0.097

**Q.** For C1D (UniProt Q13901), which log2 fold change is on record?
**A.** -0.074

**Q.** C22orf39 (UniProt Q6P5X5) was tested. Which log2 fold change did it give?
**A.** 0.038

**Q.** With CLN5 (UniProt O75503) as the target, how does the log2 fold change read?
**A.** -0.508

**Q.** How did the log2 fold change turn out when CHPT1 (UniProt Q8WUD6) was run?
**A.** -0.029
